Among the test systems are HCT-15 colon; HT29 colon; SNB-75 CNS; SNB-19 CNS; U251 CNS; PC-3 prostate; SK-MEL-5 melanoma; UACC-62 melanoma; LOX IMVI melanoma; SK-MEL-28 melanoma; SK-MEL-2 melanoma; EKVX NSCLC; SN12C renal; UO-31 renal; TK-10 renal; ACHN renal; CAKI-1 renal; A498 renal; CCRF-CEM leukemia; MOLT-4 leukemia.
What all share (experiment): NCI-60 one-dose screen, 48 h (100 = growth as untreated, 0 = no growth, -100 = all killed)
Holding throughout (conditions): 10 µM unless noted

Compounds without any hit were thinned out: in the full panel of roughly 83,000, 20% have a hit.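 Interpretation: 100, growth as untreated; towards 0, rising growth inhibition; 0, no net growth; 0 to -100, cell death. Compounds scoring below 10 were considered active.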 A number with no mark means an inactive call. Calls of active or inactive are those of the source.

This passage reports growth results from PubChem BioAssay (NCI).

Consider `O=C(NNc1nc2cc(F)ccc2n2cccc12)c1ccncn1`, for which the growth in the assay on HCT-15 colon was 25.8%; in the assay with HT29 colon it was 28.3%; in the assay with SNB-75 CNS, -2.99% (active); in the assay on SNB-19 CNS, 25.1%; with U251 CNS it was 12.9%; in the assay with PC-3 prostate it was 35.6%. In addition, the growth was -22.1% (active) in the assay on SK-MEL-5 melanoma; 4.91% (active) in the assay with UACC-62 melanoma; 7.82% (active) in the assay on LOX IMVI melanoma; 23.5% in the assay on SK-MEL-28 melanoma; 26.4% in the assay on SK-MEL-2 melanoma; 11.2% with EKVX NSCLC. Further, the growth was 21.3% with SN12C renal; 18.6% in the assay with UO-31 renal; 31.7% in the assay on TK-10 renal; 13.3% in the assay with ACHN renal; 16.5% in the assay with CAKI-1 renal; 14.6% in the assay with A498 renal. Besides, the results for the growth in the assay on CCRF-CEM leukemia and in the assay with MOLT-4 leukemia were 8.88% (active) and 11.7%, respectively.
As for `c1cc(-c2nc3ccc4[nH]ncc4c3c3c2CCCC3)[nH]n1`, the growth with HCT-15 colon is 34.8%; in the assay on HT29 colon, 63.7%; in the assay on SNB-75 CNS it was 60.3%; with SNB-19 CNS, 64.6%; with U251 CNS it was 65.7%; in the assay on PC-3 prostate it was 57.1%. Moreover, the growth in the assay with SK-MEL-5 melanoma was 76.9%; in the assay on UACC-62 melanoma, 50.7%; in the assay on LOX IMVI melanoma, 58.4%; with SK-MEL-28 melanoma it was 94.1%; in the assay on SK-MEL-2 melanoma it was 29.1%; in the assay with EKVX NSCLC it was 60.8%. In addition, the growth was 75% in the assay with SN12C renal; 50.7% in the assay on UO-31 renal; 36% in the assay on TK-10 renal; 32.6% in the assay with ACHN renal; 27.6% in the assay on CAKI-1 renal; 16.2% in the assay with A498 renal. For the same compound, the values for the growth with CCRF-CEM leukemia and in the assay on MOLT-4 leukemia were 46.7% and 67.8%, respectively.
`CCc1cccc2c3c(sc12)C(c1ccc(OC)cc1)C(C#N)=C(/N=C/c1ccc(Cl)cc1)O3` (stereo not given): the growth in the assay with HCT-15 colon was 20.2%; in the assay on HT29 colon it was -25.7% (active); with SNB-75 CNS, 3.81% (active); in the assay with SNB-19 CNS it was 30.6%; in the assay with U251 CNS, 20.1%; in the assay on PC-3 prostate it was 21.1%. In addition, the growth in the assay on SK-MEL-5 melanoma was 4.03% (active); in the assay on UACC-62 melanoma, 27.8%; in the assay on LOX IMVI melanoma it was 38%; with SK-MEL-28 melanoma it was 59.8%; in the assay with SK-MEL-2 melanoma, -27.5% (active); with EKVX NSCLC it was 47.6%. Further, the growth with SN12C renal was 41.8%; in the assay with UO-31 renal it was 37.8%; in the assay on TK-10 renal, 80.7%; with ACHN renal, 43%; in the assay on CAKI-1 renal, 42.1%; with A498 renal, -7.61% (active). In addition, the growth in the assay with CCRF-CEM leukemia was 16.3%; in the assay on MOLT-4 leukemia, 22.5%.
Regarding `Cn1ccnc1C(=O)/C=C/C=C/c1ccc(C(=O)Nc2ccc(F)cc2)cc1`, the growth is -36.8% (active) in the assay with HCT-15 colon; 0.045% (active) with HT29 colon; 51.7% with SNB-75 CNS; 39.6% with SNB-19 CNS; -1.47% (active) in the assay on U251 CNS; 41.8% with PC-3 prostate. Further, the growth is 30.4% with SK-MEL-5 melanoma; 32.8% in the assay with UACC-62 melanoma; -65.7% (active) with LOX IMVI melanoma; 39.7% with SK-MEL-28 melanoma; 90.8% in the assay on SK-MEL-2 melanoma; 33.4% in the assay with EKVX NSCLC. Besides, the growth was 1.94% (active) in the assay with SN12C renal; 44.3% in the assay on UO-31 renal; 61.2% in the assay on TK-10 renal; 21.9% with ACHN renal; 37.2% with CAKI-1 renal; 62% in the assay on A498 renal. Also, the values for the growth in the assay with CCRF-CEM leukemia and with MOLT-4 leukemia were 10.3% and 12.3%, respectively.
As to `NC(N)=Nc1ccc(Nc2cccc(Oc3ccc(Cl)c(C(F)(F)F)c3)c2)cn1`, the growth with HCT-15 colon was 42%; in the assay with HT29 colon, 18.9%; with SNB-75 CNS, 52.7%; with SNB-19 CNS it was 24.3%; in the assay with U251 CNS, -68.8% (active); in the assay on PC-3 prostate it was -55.8% (active). Moreover, the growth is 28.3% in the assay with SK-MEL-5 melanoma; 45.6% in the assay on UACC-62 melanoma; -97.2% (active) in the assay on LOX IMVI melanoma; 60.7% in the assay with SK-MEL-28 melanoma; 74.9% in the assay on SK-MEL-2 melanoma; 30.5% with EKVX NSCLC. Moreover, the growth with SN12C renal is -71.8% (active); in the assay on UO-31 renal, 56.4%; in the assay with TK-10 renal, 81.7%; with ACHN renal, 55.7%; in the assay on CAKI-1 renal, 42.9%; with A498 renal it was 62.8%. Besides, the growth in the assay on CCRF-CEM leukemia was -9.86% (active); in the assay with MOLT-4 leukemia, 0.616% (active).
With `COc1ccc(-c2nc(C(Cl)Cl)nc3cc(-c4ccccc4)nn23)cc1`, the growth was 4.52% (active) in the assay with HCT-15 colon; -20.2% (active) with HT29 colon; -9.44% (active) with SNB-75 CNS; 5.79% (active) in the assay on SNB-19 CNS; -51.7% (active) in the assay with U251 CNS; 35.5% in the assay with PC-3 prostate. Also, the growth in the assay with SK-MEL-5 melanoma is 34.1%; in the assay on UACC-62 melanoma, 37.9%; with LOX IMVI melanoma, 23.7%; in the assay on SK-MEL-28 melanoma, -46.4% (active); in the assay on SK-MEL-2 melanoma it was 77.4%; in the assay with EKVX NSCLC, -3.98% (active). The growth is 29.1% in the assay with SN12C renal; 25.7% in the assay with UO-31 renal; 33.1% in the assay on TK-10 renal; -55.3% (active) with ACHN renal; -14.5% (active) in the assay with CAKI-1 renal; -33.4% (active) in the assay on A498 renal. Moreover, the growth was 18.2% with CCRF-CEM leukemia and 4.01% (active) in the assay with MOLT-4 leukemia.
As for `CN(C)CCN(C)c1ccc2ncc(C#Cc3cncc(C(=O)Nc4ccc(CN5CCN(C)CC5)c(C(F)(F)F)c4)c3)n2n1`, the growth was -25.2% (active) in the assay on HCT-15 colon; -66.1% (active) in the assay on HT29 colon; 47.9% in the assay with SNB-75 CNS; -11.3% (active) in the assay with SNB-19 CNS; 64.1% with U251 CNS; 65.2% with PC-3 prostate. For the same compound, the growth in the assay with SK-MEL-5 melanoma was 96.4%; in the assay with UACC-62 melanoma, 93%; in the assay with LOX IMVI melanoma it was -89% (active); with SK-MEL-28 melanoma, 105%; in the assay with SK-MEL-2 melanoma it was 84.5%; with EKVX NSCLC, 86.9%. For the same compound, the growth with SN12C renal is 36.1%; with UO-31 renal, 68.7%; in the assay with TK-10 renal, 134%; with ACHN renal, 47.2%; in the assay on CAKI-1 renal, 58.1%; in the assay on A498 renal, 112%. The growth in the assay with CCRF-CEM leukemia was 7.73% (active); in the assay with MOLT-4 leukemia, 3.55% (active).
